Test results published in ChEMBL document CHEMBL1961873, “Compounds: GSK PKIS; Assays: Nanosyn kinase panel” (2012).

Experiments:
[1] = molecular target: T1, Serine/threonine-protein kinase D2 (Homo sapiens) (UniProt Q9BZL6); details: at 1 µM;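 note: mean value of PRKD2 inhibition, from the GSK PKIS screening panel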
T1 sequence (whole entry): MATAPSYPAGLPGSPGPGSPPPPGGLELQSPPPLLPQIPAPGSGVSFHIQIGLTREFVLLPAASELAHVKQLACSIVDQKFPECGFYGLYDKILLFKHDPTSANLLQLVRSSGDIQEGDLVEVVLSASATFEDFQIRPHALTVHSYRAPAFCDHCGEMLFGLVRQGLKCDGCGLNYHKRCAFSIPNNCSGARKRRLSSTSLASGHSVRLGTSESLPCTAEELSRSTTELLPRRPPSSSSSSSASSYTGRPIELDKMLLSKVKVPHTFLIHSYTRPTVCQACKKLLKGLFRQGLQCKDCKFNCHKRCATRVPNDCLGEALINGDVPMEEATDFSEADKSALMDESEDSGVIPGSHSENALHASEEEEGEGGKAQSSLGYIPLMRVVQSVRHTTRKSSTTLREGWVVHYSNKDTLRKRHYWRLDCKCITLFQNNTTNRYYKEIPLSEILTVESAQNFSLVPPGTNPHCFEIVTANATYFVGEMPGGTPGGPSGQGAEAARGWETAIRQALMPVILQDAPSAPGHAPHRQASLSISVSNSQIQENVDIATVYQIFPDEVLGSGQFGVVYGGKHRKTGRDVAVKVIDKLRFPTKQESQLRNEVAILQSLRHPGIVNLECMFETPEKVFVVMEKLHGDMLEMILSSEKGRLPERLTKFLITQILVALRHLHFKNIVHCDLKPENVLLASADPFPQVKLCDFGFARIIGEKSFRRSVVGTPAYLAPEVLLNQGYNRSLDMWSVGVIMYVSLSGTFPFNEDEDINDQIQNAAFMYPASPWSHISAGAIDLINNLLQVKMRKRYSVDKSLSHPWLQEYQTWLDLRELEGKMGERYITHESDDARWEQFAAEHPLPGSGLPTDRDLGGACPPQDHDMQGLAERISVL

[2] = molecular target: T2, Serine/threonine-protein kinase D3 (Homo sapiens) (UniProt O94806); details: at 0.1 µM
T2 sequence (whole entry): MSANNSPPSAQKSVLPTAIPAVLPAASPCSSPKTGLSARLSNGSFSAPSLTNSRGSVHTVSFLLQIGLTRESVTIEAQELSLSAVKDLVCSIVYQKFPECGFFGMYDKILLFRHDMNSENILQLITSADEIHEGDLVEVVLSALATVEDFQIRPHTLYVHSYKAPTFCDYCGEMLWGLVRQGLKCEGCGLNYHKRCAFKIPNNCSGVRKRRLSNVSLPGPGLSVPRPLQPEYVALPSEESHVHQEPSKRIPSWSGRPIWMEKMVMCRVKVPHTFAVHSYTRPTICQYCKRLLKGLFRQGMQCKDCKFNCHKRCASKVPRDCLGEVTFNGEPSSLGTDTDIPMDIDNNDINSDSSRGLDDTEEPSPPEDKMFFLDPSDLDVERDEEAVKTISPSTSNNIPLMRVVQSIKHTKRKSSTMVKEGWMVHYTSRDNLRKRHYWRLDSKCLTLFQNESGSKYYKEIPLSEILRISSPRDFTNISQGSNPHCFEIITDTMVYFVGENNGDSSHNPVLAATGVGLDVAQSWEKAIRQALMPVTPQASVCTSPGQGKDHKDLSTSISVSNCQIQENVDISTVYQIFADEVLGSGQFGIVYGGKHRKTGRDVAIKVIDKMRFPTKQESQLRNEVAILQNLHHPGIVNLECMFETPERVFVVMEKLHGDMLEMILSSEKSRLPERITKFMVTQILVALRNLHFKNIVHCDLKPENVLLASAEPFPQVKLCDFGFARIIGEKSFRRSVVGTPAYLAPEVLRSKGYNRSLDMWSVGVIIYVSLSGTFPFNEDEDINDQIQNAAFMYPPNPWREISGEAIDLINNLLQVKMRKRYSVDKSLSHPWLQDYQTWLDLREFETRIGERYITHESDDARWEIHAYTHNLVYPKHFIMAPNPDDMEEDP

[3] = molecular target: T2, Serine/threonine-protein kinase D3 (Homo sapiens); details: at 1 µM
[4] = molecular target: T3, cGMP-dependent protein kinase 1 (Homo sapiens) (UniProt Q13976); details: at 0.1 µM
T3 sequence (whole entry): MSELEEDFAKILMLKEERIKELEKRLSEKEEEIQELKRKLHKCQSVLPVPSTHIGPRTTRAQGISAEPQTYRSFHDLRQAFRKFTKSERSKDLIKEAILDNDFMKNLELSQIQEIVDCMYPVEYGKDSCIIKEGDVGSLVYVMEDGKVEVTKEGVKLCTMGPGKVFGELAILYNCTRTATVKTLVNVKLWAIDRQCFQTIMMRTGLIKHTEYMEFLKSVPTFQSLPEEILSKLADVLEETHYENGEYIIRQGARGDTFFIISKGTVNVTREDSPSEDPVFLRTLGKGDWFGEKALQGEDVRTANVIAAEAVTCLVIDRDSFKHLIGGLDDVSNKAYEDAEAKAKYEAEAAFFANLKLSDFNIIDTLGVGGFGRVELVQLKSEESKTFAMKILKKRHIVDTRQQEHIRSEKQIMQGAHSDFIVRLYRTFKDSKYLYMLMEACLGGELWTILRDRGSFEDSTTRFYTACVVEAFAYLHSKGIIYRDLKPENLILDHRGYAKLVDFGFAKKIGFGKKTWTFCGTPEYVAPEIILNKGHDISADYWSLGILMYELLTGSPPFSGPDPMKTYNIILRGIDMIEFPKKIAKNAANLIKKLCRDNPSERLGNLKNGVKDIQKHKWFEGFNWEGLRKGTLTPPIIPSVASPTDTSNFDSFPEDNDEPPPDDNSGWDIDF

[5] = molecular target: T3, cGMP-dependent protein kinase 1 (Homo sapiens); details: at 1 µM
[6] = molecular target: T4, cGMP-dependent protein kinase 2 (Homo sapiens) (UniProt Q13237); details: at 0.1 µM
T4 sequence (whole entry): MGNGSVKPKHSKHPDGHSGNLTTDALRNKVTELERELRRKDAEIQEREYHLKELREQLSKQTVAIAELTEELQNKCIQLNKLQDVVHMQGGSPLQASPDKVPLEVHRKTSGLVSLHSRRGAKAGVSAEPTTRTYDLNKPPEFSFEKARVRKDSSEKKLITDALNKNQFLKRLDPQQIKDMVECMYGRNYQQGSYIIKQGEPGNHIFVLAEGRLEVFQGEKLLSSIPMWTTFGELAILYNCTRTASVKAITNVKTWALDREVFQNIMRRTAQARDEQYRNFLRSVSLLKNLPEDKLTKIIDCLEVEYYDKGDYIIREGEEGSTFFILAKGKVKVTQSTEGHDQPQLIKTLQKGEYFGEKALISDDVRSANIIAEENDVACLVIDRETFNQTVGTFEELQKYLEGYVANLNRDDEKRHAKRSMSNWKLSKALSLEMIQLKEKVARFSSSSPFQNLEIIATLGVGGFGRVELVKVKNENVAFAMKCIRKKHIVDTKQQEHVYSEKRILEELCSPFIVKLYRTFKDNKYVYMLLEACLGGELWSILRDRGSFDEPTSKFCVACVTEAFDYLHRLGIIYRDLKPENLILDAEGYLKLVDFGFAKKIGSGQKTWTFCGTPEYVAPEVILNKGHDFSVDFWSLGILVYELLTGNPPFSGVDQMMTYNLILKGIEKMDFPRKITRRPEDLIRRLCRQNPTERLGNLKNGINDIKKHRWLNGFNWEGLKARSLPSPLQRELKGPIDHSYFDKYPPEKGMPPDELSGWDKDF

[7] = molecular target: T4, cGMP-dependent protein kinase 2 (Homo sapiens); details: at 1 µM
[8] = molecular target: T5, cAMP-dependent protein kinase catalytic subunit PRKX (Homo sapiens) (UniProt P51817); details: at 0.1 µM
T5 sequence (whole entry): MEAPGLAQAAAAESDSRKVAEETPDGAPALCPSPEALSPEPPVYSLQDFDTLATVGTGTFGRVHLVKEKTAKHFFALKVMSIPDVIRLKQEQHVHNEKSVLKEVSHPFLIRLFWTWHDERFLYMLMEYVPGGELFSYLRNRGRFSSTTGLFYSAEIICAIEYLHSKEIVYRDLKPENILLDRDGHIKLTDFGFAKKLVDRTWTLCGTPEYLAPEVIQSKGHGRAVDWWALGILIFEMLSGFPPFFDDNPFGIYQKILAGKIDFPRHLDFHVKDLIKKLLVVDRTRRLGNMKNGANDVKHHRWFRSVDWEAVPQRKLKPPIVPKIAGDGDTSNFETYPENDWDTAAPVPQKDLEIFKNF

[9] = molecular target: T5, cAMP-dependent protein kinase catalytic subunit PRKX (Homo sapiens); details: at 1 µM
[10] = molecular target: Rho-associated protein kinase 1 (Homo sapiens) (UniProt Q13464); details: at 0.1 µM
Chain of Rho-associated protein kinase 1 (Homo sapiens) (Q13464 2-1354 limits assumed): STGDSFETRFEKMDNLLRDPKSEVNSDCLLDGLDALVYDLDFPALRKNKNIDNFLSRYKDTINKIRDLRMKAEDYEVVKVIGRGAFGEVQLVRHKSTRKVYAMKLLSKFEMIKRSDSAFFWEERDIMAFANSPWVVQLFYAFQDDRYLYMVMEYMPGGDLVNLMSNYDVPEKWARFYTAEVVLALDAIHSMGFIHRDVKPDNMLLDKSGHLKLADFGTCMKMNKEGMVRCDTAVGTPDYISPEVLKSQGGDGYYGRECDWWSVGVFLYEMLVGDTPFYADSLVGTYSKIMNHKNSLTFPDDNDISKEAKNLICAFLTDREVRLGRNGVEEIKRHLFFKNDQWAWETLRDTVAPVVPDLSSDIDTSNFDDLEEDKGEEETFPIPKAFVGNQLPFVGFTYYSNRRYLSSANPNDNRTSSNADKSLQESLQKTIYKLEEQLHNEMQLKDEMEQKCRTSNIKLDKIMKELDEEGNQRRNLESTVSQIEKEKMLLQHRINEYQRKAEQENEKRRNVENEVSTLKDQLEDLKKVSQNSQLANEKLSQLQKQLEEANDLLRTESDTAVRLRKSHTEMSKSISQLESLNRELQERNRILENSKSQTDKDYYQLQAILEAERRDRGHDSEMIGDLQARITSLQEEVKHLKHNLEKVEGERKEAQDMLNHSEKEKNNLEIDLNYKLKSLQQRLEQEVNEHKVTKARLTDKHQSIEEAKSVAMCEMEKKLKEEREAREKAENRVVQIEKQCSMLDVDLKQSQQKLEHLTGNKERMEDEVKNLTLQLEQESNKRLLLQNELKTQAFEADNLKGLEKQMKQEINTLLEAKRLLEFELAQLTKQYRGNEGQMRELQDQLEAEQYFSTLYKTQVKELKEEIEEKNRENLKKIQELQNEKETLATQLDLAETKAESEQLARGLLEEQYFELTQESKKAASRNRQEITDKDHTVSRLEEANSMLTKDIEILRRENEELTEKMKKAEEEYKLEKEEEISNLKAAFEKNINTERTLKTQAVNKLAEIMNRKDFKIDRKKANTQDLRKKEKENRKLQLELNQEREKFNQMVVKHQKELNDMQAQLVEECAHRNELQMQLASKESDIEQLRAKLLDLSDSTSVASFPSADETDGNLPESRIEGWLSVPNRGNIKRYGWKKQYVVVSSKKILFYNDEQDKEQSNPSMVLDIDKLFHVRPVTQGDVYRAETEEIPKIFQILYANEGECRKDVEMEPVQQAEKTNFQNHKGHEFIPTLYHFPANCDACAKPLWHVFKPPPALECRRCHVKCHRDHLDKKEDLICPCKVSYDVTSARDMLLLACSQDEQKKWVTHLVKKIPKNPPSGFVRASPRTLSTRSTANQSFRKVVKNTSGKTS

[11] = molecular target: Rho-associated protein kinase 1 (Homo sapiens) (UniProt Q13464); details: at 1 µM
[12] = molecular target: Rho-associated protein kinase 2 (Homo sapiens) (UniProt O75116); details: at 0.1 µM
Chain of Rho-associated protein kinase 2 (Homo sapiens) (O75116 whole entry, looked up): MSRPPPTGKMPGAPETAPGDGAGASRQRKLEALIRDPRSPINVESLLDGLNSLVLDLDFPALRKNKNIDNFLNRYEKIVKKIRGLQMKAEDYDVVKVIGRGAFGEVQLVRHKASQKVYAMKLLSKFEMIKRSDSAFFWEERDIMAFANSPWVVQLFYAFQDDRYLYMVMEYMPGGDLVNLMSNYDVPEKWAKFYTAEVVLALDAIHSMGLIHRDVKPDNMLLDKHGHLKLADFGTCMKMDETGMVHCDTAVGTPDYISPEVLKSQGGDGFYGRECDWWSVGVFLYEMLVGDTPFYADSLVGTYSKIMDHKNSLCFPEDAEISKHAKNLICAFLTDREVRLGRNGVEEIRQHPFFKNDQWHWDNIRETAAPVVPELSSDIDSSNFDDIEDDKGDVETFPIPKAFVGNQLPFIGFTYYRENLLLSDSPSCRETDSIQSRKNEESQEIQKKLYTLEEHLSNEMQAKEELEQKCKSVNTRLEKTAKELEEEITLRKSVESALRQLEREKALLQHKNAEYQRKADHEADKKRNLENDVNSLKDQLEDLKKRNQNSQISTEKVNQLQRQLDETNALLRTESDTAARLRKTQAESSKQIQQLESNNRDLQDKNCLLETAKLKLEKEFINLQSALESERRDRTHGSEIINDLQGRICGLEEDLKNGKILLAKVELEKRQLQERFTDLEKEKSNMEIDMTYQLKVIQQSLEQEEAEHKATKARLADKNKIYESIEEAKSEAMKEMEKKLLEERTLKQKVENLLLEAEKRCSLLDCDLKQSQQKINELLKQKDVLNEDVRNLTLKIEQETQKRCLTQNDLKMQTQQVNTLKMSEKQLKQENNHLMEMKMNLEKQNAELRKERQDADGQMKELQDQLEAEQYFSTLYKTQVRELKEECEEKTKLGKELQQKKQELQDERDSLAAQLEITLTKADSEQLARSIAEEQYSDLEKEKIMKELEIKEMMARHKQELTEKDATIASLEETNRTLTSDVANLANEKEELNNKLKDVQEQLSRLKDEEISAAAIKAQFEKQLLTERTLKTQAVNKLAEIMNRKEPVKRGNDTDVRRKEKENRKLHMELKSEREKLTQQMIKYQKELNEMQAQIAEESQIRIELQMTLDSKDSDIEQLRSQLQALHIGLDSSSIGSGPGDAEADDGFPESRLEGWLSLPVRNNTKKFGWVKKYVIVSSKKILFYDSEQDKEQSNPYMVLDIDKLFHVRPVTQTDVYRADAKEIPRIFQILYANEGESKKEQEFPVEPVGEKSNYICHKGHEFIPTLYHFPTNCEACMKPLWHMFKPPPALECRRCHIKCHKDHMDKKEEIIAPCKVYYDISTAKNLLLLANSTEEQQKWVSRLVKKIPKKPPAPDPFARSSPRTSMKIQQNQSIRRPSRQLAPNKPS

[13] = molecular target: Rho-associated protein kinase 2 (Homo sapiens) (UniProt O75116); details: at 1 µM
[14] = molecular target: Ribosomal protein S6 kinase alpha-1 (Homo sapiens) (UniProt Q15418); details: at 0.1 µM
Chain of Ribosomal protein S6 kinase alpha-1 (Homo sapiens) (Q15418 whole entry): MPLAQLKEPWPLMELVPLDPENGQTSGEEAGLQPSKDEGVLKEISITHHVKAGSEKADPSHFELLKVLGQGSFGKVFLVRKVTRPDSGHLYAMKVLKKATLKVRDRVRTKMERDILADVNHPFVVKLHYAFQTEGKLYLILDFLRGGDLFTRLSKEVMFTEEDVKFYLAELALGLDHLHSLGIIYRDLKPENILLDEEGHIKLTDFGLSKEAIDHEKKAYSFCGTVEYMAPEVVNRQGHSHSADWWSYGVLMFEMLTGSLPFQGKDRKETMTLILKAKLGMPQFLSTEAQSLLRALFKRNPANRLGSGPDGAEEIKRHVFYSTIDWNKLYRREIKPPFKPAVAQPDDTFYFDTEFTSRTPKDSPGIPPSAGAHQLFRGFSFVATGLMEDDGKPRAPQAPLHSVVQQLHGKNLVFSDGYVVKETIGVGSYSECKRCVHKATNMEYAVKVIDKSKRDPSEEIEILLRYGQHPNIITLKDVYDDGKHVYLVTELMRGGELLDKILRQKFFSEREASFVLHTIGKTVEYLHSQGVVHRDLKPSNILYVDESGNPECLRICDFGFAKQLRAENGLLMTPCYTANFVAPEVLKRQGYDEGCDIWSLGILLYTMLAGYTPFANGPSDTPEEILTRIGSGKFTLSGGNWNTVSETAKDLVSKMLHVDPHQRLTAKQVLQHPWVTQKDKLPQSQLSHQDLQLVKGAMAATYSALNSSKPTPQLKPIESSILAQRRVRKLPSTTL

[15] = molecular target: Ribosomal protein S6 kinase alpha-1 (Homo sapiens) (UniProt Q15418); details: at 1 µM
[16] = molecular target: Ribosomal protein S6 kinase alpha-3 (Homo sapiens) (UniProt P51812); details: at 0.1 µM
[17] = molecular target: Ribosomal protein S6 kinase alpha-3 (Homo sapiens) (UniProt P51812); details: at 1 µM
[18] = molecular target: Ribosomal protein S6 kinase alpha-2 (Homo sapiens) (UniProt Q15349); details: at 0.1 µM
Chain of Ribosomal protein S6 kinase alpha-2 (Homo sapiens) (Q15349 whole entry): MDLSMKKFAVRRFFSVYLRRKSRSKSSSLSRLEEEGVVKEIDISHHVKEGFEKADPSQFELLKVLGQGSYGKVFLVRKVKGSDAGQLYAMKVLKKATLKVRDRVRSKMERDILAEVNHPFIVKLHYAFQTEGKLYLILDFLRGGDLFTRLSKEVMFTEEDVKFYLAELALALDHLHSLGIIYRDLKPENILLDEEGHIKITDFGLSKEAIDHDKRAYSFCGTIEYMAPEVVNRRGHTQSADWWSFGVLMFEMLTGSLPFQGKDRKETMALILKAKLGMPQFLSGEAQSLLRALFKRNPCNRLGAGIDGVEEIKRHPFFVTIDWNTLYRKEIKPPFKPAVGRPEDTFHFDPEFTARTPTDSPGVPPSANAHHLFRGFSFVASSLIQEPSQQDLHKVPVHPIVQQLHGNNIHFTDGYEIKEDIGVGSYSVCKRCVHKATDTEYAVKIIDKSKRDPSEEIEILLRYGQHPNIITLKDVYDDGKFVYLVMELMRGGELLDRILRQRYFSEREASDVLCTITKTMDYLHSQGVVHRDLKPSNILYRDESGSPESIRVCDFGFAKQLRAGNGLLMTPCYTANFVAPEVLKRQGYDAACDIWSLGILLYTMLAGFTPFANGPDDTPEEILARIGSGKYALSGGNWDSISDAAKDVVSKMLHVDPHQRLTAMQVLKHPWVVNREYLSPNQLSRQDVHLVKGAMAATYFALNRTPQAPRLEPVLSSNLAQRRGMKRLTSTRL

[19] = molecular target: Ribosomal protein S6 kinase alpha-2 (Homo sapiens) (UniProt Q15349); details: at 1 µM
[20] = molecular target: Ribosomal protein S6 kinase alpha-6 (Homo sapiens) (UniProt Q9UK32); details: at 0.1 µM;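 note: reported value is the mean inhibition of RSK4, from the GSK PKIS kinase inhibitor screen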
Chain of Ribosomal protein S6 kinase alpha-6 (Homo sapiens) (Q9UK32 whole entry): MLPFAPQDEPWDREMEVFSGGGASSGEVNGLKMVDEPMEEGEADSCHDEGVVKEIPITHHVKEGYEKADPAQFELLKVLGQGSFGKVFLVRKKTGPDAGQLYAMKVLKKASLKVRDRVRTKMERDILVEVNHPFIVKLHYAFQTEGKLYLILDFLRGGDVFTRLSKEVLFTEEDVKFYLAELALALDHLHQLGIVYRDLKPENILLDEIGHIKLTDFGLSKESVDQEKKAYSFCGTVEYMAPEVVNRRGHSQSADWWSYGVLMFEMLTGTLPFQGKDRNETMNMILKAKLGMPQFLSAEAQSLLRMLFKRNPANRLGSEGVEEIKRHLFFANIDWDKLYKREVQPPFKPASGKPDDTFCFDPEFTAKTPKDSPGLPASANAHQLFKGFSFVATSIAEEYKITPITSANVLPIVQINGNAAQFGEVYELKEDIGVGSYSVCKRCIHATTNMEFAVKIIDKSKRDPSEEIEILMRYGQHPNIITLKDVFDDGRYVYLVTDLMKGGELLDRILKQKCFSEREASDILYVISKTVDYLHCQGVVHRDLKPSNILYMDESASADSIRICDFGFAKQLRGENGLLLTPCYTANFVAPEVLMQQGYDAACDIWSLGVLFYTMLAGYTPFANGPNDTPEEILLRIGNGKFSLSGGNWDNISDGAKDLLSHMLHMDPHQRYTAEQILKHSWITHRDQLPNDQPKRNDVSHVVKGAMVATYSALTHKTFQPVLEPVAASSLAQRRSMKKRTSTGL

CCn1c(-c2nonc2N)nc2ccccc21
inhibition [1]: 4.37% | inhibition [2]: 2.15% | inhibition [3]: 3.93% | inhibition [4]: 6.5% | inhibition [5]: 30.9% | inhibition [6]: 26.9% | inhibition [7]: 70.6% | inhibition [8]: 3.21% | inhibition [9]: 5.67% | inhibition [10]: 6.65% | inhibition [11]: 36.6% | inhibition [12]: 9.34% | inhibition [13]: 42.6% | inhibition [14]: 18% | inhibition [15]: 58.3% | inhibition [16]: 7.22% | inhibition [17]: 36.2% | inhibition [18]: 19.1% | inhibition [19]: 68.5% | inhibition [20]: 1.71%

Cc1cccc(Nc2ncc(-c3ccccc3)o2)c1
inhibition [1]: 3.61% | inhibition [2]: 2.84% | inhibition [3]: 4.5% | inhibition [4]: 5.35% | inhibition [5]: 11.3% | inhibition [6]: 6.06% | inhibition [7]: 10.7% | inhibition [8]: 11.3% | inhibition [9]: 12% | inhibition [10]: 1.64% | inhibition [11]: 4.38% | inhibition [12]: 2.08% | inhibition [13]: 3.95% | inhibition [14]: 2.35% | inhibition [15]: 2.99% | inhibition [16]: 0.91% | inhibition [17]: 3.43% | inhibition [18]: 2.17% | inhibition [19]: 2.67% | inhibition [20]: 1.32%

CCOc1ccc2c(-c3ccnc(Nc4cccc(C(F)(F)F)c4)n3)cnn2n1
inhibition [1]: 1.84% | inhibition [2]: 3.02% | inhibition [3]: 3.58% | inhibition [4]: 0.52% | inhibition [5]: 1.15% | inhibition [6]: 0.91% | inhibition [7]: 0.29% | inhibition [8]: 0.1% | inhibition [9]: -0.76% | inhibition [10]: -1.15% | inhibition [11]: -1% | inhibition [12]: 1.46% | inhibition [13]: -0.05% | inhibition [14]: -0.89% | inhibition [15]: 0.51% | inhibition [16]: 1.29% | inhibition [17]: 1.88% | inhibition [18]: 1.09% | inhibition [19]: 0.76% | inhibition [20]: -0.47%

CC(=O)NCc1cccc(C#Cc2cncnc2Nc2ccc(OCc3cccc(F)c3)c(Cl)c2)c1
inhibition [1]: 2.16% | inhibition [2]: 1.12% | inhibition [3]: 1.92% | inhibition [4]: 1.14% | inhibition [5]: 1.95% | inhibition [6]: 1.31% | inhibition [7]: 2.28% | inhibition [8]: 1.14% | inhibition [9]: 2.2% | inhibition [10]: 0.02% | inhibition [11]: 2.63% | inhibition [12]: 3.83% | inhibition [13]: 3.71% | inhibition [14]: 0.02% | inhibition [15]: 0.7% | inhibition [16]: 0.76% | inhibition [17]: 1.97% | inhibition [18]: 1.51% | inhibition [19]: 1.36% | inhibition [20]: 0.19%

O=C(O[C@H]1CN[C@H](C#Cc2cc3ncnc(Nc4ccc(Cc5ccccc5)cc4)c3s2)C1)N1CCOCC1
inhibition [1]: 1.56% | inhibition [2]: 1.99% | inhibition [3]: 1.5% | inhibition [4]: 3.46% | inhibition [5]: 3.85% | inhibition [6]: 4.54% | inhibition [7]: 3.68% | inhibition [8]: 3.27% | inhibition [9]: 3.94% | inhibition [10]: 2.02% | inhibition [11]: 1.88% | inhibition [12]: 1.88% | inhibition [13]: 2.51% | inhibition [14]: 1.51% | inhibition [15]: 1.3% | inhibition [16]: 1.48% | inhibition [17]: 1.79% | inhibition [18]: 2.02% | inhibition [19]: 3% | inhibition [20]: 1.78%

CCn1cc(-c2ccnc3[nH]ccc23)c(-c2cccc(NC(=O)Nc3ccc(OCc4ccccc4)cc3)c2)n1
inhibition [1]: 2.85% | inhibition [2]: 1.53% | inhibition [3]: 4.36% | inhibition [4]: 2.12% | inhibition [5]: 1.15% | inhibition [6]: 2.48% | inhibition [7]: 1.43% | inhibition [8]: 4.18% | inhibition [9]: 4.31% | inhibition [10]: -1.8% | inhibition [11]: -1.44% | inhibition [12]: 1.34% | inhibition [13]: 15.9% | inhibition [14]: -1.5% | inhibition [15]: 1.29% | inhibition [16]: 1.34% | inhibition [17]: 1.78% | inhibition [18]: -0.02% | inhibition [19]: 0.38% | inhibition [20]: -1.3%
